Laboratory results taken from PubChem BioAssay (NCATS).
Values joined by “and” are separate entries in the source; they are usually repeats but may differ in a detail not shown here. Equal entries are not always repeated. Records with an inconclusive call do not appear. Active and inactive are the calls of the source. Calls come from the whole dose curve.

Target: Bile acid receptor (Homo sapiens) (UniProt Q96RI1)
Test: qHTS assay for small molecule agonists of farnesoid X receptor signaling (AID 588527);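 note: 0% = vehicle basal and 100% = reference agonist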
Details: HEK293T FXR-UAS-bla, beta-lactamase ratio, 16 h; activation: active compounds read high
In short: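 FXR-UAS-bla HEK293T, 10% dialyzed FBS; cpds up to 92 uM titration, 16 h 37 C; CCF4 dye 2 h RT; fluorescence. Normalized to chenodeoxycholic acid 100 uM (100%) and DMSO (0%); Hill fit gives EC50, efficacy.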

Chain of Bile acid receptor (Homo sapiens) (Q96RI1 whole entry, looked up): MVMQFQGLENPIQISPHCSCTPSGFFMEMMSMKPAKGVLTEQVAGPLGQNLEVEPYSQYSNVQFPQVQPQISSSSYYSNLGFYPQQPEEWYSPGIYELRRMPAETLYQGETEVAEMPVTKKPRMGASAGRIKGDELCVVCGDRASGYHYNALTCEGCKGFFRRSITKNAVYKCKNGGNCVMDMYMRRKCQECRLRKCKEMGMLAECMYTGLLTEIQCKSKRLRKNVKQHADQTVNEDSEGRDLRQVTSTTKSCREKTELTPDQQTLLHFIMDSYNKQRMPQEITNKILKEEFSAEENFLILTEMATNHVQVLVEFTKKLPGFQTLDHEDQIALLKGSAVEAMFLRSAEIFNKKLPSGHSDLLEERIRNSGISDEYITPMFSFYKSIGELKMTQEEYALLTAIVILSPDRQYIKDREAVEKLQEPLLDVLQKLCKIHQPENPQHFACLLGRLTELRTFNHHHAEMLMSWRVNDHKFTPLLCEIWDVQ

SMILES	activation
C=C(C)C1CC=C(C)C(OC(C)=O)C1 (stereo not given)	-0.422% (inactive)
CCCCN(CCO)CCCC	-4.1% (inactive)
FC(F)(F)c1ccccc1Cl	-1.54% (inactive)
CC(C)OC(=O)c1ccccc1C(=O)OC(C)C	0.429% (inactive)
CCCC/C=C\CCCCCCCCO	-5.44% (inactive)
O=[N+]([O-])c1ccc2nc[nH]c2c1	-1.7% (inactive)
CC1=CC(=O)NS(=O)(=O)O1	1.83% (inactive) and 0.839% (inactive)
N#CCc1ccccc1[N+](=O)[O-]	-1.36% (inactive)
O=S(c1ccc(Cl)cc1)c1cc(Cl)c(Cl)cc1Cl (stereo not given)	0.155% (inactive)
Cc1ccccc1C(N)=O	2.86% (inactive)
N#CC1(O)CCCCC1	-2.07% (inactive)
Nc1ccc(N)c2c1C(=O)c1c(N)ccc(N)c1C2=O	-0.332% (inactive)
C/C=C/C/C=C\CCCCCCCCOC(C)=O	-4.9% (inactive)
CCc1ccc(C(c2ccc(CC)cc2)C(Cl)Cl)cc1	3.04% (inactive)
Nc1cc(Cl)c(N)c(Cl)c1	-3.48% (inactive)
N#Cc1ccccc1	-3.25% (inactive)
O=C(O)c1cccc(C(=O)O)c1	-0.333% (inactive)
CC(C)CCC[C@@H](C)[C@H]1CC[C@H]2[C@@H]3CC=C4C[C@@H](O)CC[C@]4(C)[C@H]3CC[C@]12C	0.612% (inactive)
C[Si]1(C)O[Si](C)(C)O[Si](C)(C)O1	-0.282% (inactive)
C[Si](C)(Cl)[Si](C)(C)Cl	0.0904% (inactive)

SMILES	activation
O=[N+]([O-])c1ccc(NCCO)c(OCCO)c1	-1.27% (inactive)
Cn1c(=O)[nH]c(=O)n(C2CCC(O)CC2)c1=O (stereo not given)	-4.56% (inactive)
Oc1c(Cl)ccc(Cl)c1Cl	-2.11% (inactive)
Cc1ccc([N+](=O)[O-])c(C)c1	0.441% (inactive) and 0.298% (inactive)
OB(O)O	1.87% (inactive) and 2.1% (inactive)
CN(CCO)CC(O)Cn1cnc2c1c(=O)n(C)c(=O)n2C (stereo not given) (tested in a mixture with another compound)	1.67% (inactive)
Nc1c(N=Nc2ccc(S(=O)(=O)CCOS(=O)(=O)O)cc2)c(S(=O)(=O)O)cc2cc(S(=O)(=O)O)c(N=Nc3ccc(S(=O)(=O)CCOS(=O)(=O)O)cc3)c(O)c12	4.58% (inactive)
NCCCCCCCCCCCC(=O)O	0.942% (inactive)
c1ccc(COCc2ccccc2)cc1	-1.69% (inactive)
FB(F)F	0.812% (inactive)
CCN(Cc1cccc(S(=O)(=O)O)c1)c1ccc(C(=C2C=CC(=[N+](CC)Cc3cccc(S(=O)(=O)O)c3)C=C2)c2ccccc2S(=O)(=O)[O-])cc1	-1.6% (inactive)
Cc1ccc(S(=O)(=O)NC2CCCCC2)cc1	0.615% (inactive)
COc1ccc(N)c(C)c1	-1.77% (inactive)
C=C[Si](OCCOC)(OCCOC)OCCOC	-1.57% (inactive)
OCc1cccc(Oc2ccccc2)c1	-0.998% (inactive)
CCCCCCCCCCCCOCC1CO1 (stereo not given)	-0.164% (inactive)
O=C=NCCCCCCN=C=O	0.566% (inactive)
CCOC(C)(C)C	2.11% (inactive)
CCCCCCCCCCCCCCCCCC(=O)OC[C@@H](O)[C@H]1OC[C@H](O)[C@H]1O	5.18% (inactive)
CSc1ccc(Cl)cc1	-0.0441% (inactive)

Target: Peroxisome proliferator-activated receptor delta (Homo sapiens) (UniProt Q03181)
Test: qHTS assay for small molecule agonists of peroxisome proliferator-activated receptor delta signaling (AID 588534);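 note: 0% = DMSO basal wells and 100% = positive control agonist at 10 µM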
Details: HEK293T PPARdelta-UAS-bla, beta-lactamase ratio, 18 h; series mostly up to 76.7 µM; activation: at the top concentration
In short: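 Agonist-mode qHTS; reporter cells, 5 hrs 37 C pre-incubation; compound titration, 18 hrs 37 C; CCF4 dye, 2 hrs RT; fluorescence read. EC50/efficacy via Hill fit.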

Chain of Peroxisome proliferator-activated receptor delta (Homo sapiens) (Q03181 whole entry, looked up): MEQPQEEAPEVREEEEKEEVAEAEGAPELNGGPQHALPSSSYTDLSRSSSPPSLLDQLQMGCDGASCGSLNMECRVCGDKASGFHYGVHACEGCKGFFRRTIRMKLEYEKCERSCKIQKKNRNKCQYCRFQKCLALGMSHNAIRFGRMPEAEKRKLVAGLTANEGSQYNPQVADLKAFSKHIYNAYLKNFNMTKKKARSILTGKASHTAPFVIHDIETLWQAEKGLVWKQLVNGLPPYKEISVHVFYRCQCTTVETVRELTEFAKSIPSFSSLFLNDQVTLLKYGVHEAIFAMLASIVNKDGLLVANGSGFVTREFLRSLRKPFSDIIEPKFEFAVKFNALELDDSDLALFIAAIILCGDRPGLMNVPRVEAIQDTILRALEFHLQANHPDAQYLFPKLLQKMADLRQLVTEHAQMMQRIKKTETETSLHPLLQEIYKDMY

SMILES	activation	outcome
C=C(C)C1CC=C(C)C(OC(C)=O)C1 (stereo not given)	4.98% (inactive)	–
CCCCN(CCO)CCCC	-0.441% (inactive)	–
FC(F)(F)c1ccccc1Cl	1.82% (inactive)	–
CC(C)OC(=O)c1ccccc1C(=O)OC(C)C	-0.726% (inactive)	–
CCCC/C=C\CCCCCCCCO	-0.121% (inactive)	–
O=[N+]([O-])c1ccc2nc[nH]c2c1	11.3% (inactive)	–
CC1=CC(=O)NS(=O)(=O)O1	–	inactive
N#CCc1ccccc1[N+](=O)[O-]	-1.89% (inactive)	–
O=S(c1ccc(Cl)cc1)c1cc(Cl)c(Cl)cc1Cl (stereo not given)	-0.715% (inactive)	–
Cc1ccccc1C(N)=O	9.67% (inactive)	–
N#CC1(O)CCCCC1	0.876% (inactive)	–
Nc1ccc(N)c2c1C(=O)c1c(N)ccc(N)c1C2=O	2.78% (inactive)	–
C/C=C/C/C=C\CCCCCCCCOC(C)=O	5.08% (inactive)	–
CCc1ccc(C(c2ccc(CC)cc2)C(Cl)Cl)cc1	16.2% (inactive)	–
Nc1cc(Cl)c(N)c(Cl)c1	–	inactive
N#Cc1ccccc1	0.881% (inactive)	–
O=C(O)c1cccc(C(=O)O)c1	2.56% (inactive)	–
CC(C)CCC[C@@H](C)[C@H]1CC[C@H]2[C@@H]3CC=C4C[C@@H](O)CC[C@]4(C)[C@H]3CC[C@]12C	-6.63% (inactive)	–
C[Si]1(C)O[Si](C)(C)O[Si](C)(C)O1	-3.5% (inactive)	–
C[Si](C)(Cl)[Si](C)(C)Cl	-3.96% (inactive)	–

SMILES	activation	outcome
O=[N+]([O-])c1ccc(NCCO)c(OCCO)c1	10.8% (inactive)	–
Cn1c(=O)[nH]c(=O)n(C2CCC(O)CC2)c1=O (stereo not given)	0.347% (inactive)	–
Oc1c(Cl)ccc(Cl)c1Cl	-3.64% (inactive)	–
Cc1ccc([N+](=O)[O-])c(C)c1	–	inactive
OB(O)O	–	inactive
CN(CCO)CC(O)Cn1cnc2c1c(=O)n(C)c(=O)n2C (stereo not given) (tested in a mixture with another compound)	3.05% (inactive)	–
Nc1c(N=Nc2ccc(S(=O)(=O)CCOS(=O)(=O)O)cc2)c(S(=O)(=O)O)cc2cc(S(=O)(=O)O)c(N=Nc3ccc(S(=O)(=O)CCOS(=O)(=O)O)cc3)c(O)c12	9.1% (inactive)	–
NCCCCCCCCCCCC(=O)O	-0.328% (inactive)	–
c1ccc(COCc2ccccc2)cc1	12.9% (inactive)	–
FB(F)F	-0.872% (inactive)	–
CCN(Cc1cccc(S(=O)(=O)O)c1)c1ccc(C(=C2C=CC(=[N+](CC)Cc3cccc(S(=O)(=O)O)c3)C=C2)c2ccccc2S(=O)(=O)[O-])cc1	-0.635% (inactive)	–
Cc1ccc(S(=O)(=O)NC2CCCCC2)cc1	7.76% (inactive)	–
COc1ccc(N)c(C)c1	8.91% (inactive)	–
C=C[Si](OCCOC)(OCCOC)OCCOC	6.37% (inactive)	–
OCc1cccc(Oc2ccccc2)c1	2% (inactive)	–
CCCCCCCCCCCCOCC1CO1 (stereo not given)	-1.61% (inactive)	–
O=C=NCCCCCCN=C=O	-2.93% (inactive)	–
CCOC(C)(C)C	-0.734% (inactive)	–
CCCCCCCCCCCCCCCCCC(=O)OC[C@@H](O)[C@H]1OC[C@H](O)[C@H]1O	4.06% (inactive)	–
CSc1ccc(Cl)cc1	7.79% (inactive)	–
